Screening data deposited in PubChem by several laboratories.
A selection: hits, their analogues and other compounds. The true share with any hit is near 1.3%.
Sa ugtP lethal = kills S. aureus RN4220 lacking UgtP | growth inhibition, % (concentration not given with the values) | 0.54% of 330,000 active | S. aureus RN4220 ugtP deletion, OD600 growth, 16 h; in the data active = growth inhibition above about 68%;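 note: plate controls were untreated wells for no effect and antibiotic for full effect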
BJeLR viability = kills HRASV12-expressing BJeLR cells | BJeLR (HRASV12) viability, CellTiter-Glo ATP luminescence, 48 h | inhibition, % (no concentration beside the values) | 0.17% of 300,000 active; in the data active = inhibition above about 50%
RN4220 kill = kills Staphylococcus aureus RN4220 | S. aureus RN4220 growth, OD600, 16 h | inhibition, % (test concentration not listed) | 0.33% of 330,000 active; in the data active = inhibition above about 85%;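 note: plate controls were untreated cells for no effect and reference antibiotic for full effect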
SARS 3CLpro inh = SARS-CoV 3CLpro protease inhibition | P0C6X7 | recombinant SARS-CoV 3CLpro, quenched FRET peptide cleavage | inhibition, % at 6 µM | 0.14% of 290,000 active | AID 1706; in the data active = inhibition above about 12%
PfHsp40 rescue = compounds rescuing yeast from Plasmodium falciparum HSP40 toxicity; 0.68% of 340,000 active; S. cerevisiae expressing PfHsp40, growth rescue, ATP luminescence; AID 504582; growth rescue, % at 12.5 µM; in the data active = growth rescue above about 28%, passing the limit was not always enough;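 note: yeast W303a lacking pdr1 and pdr3 grown in galactose medium; growth measured after three days at 30 °C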
* hit, by the source's call.

For CN(c1ccc(OCC(=O)Nc2cc(Cl)ccc2C(=O)O)cc1)S(=O)(=O)c1ccc(F)cc1 the results were Sa ugtP lethal 10, RN4220 kill 5 and PfHsp40 rescue 26*.
`Cc1ccc(Nc2nc(N)nc(CCl)n2)c(C)c1` gave Sa ugtP lethal 9, BJeLR viability 121*, RN4220 kill 4, SARS 3CLpro inh -3 and PfHsp40 rescue -2.
Screening COc1cc(C2C(C(=O)c3ccc(C)o3)=C(O)C(=O)N2Cc2ccccc2)ccc1O (stereo unspecified) returned Sa ugtP lethal 8, BJeLR viability 0, RN4220 kill 4 and PfHsp40 rescue -1.
NC(=O)c1ccc(NC(=O)COC(=O)CC23CC4CC(CC(Br)(C4)C2)C3)cc1 was read as Sa ugtP lethal 8, RN4220 kill 0 and PfHsp40 rescue 0.
Screening CCOc1ccc(/C=C/C(=O)c2c(O)c3ccccc3oc2=O)cc1 returned Sa ugtP lethal 92*, BJeLR viability -9, RN4220 kill -5, SARS 3CLpro inh 6 and PfHsp40 rescue 1.
Screening COc1cccc(CSc2nc3ccccc3cc2C=O)c1 returned Sa ugtP lethal 98*, BJeLR viability 58*, RN4220 kill -6, SARS 3CLpro inh 11 and PfHsp40 rescue 1.
COc1cccc(CN(C)c2nc(-c3cccs3)nc3ccccc23)c1 was read as Sa ugtP lethal 8, BJeLR viability -10, RN4220 kill 5, SARS 3CLpro inh -5 and PfHsp40 rescue 1.
Screening COc1cc(Cl)c(C)cc1NC(=O)CSc1cc(Cl)ccc1Cl returned Sa ugtP lethal 95*, BJeLR viability 5, RN4220 kill 1, SARS 3CLpro inh 4 and PfHsp40 rescue 0.
CCOc1ccccc1C=Nn1nnnc1N was read as Sa ugtP lethal 15 and RN4220 kill 7.
For ON=C1c2ccccc2-c2ccc(Br)cc21 the results were PfHsp40 rescue 5.
For CNC(=O)c1[nH]cnc1C(=O)N[C@@H](Cc1ccccc1)C(=O)OCc1ccccc1 the results were BJeLR viability -1, SARS 3CLpro inh 1 and PfHsp40 rescue -1.
Cc1cccc(N2CCN(C(=O)c3ccc(CS(=O)Cc4ccc(Cl)cc4)o3)CC2)c1C (stereo unspecified) was read as Sa ugtP lethal 69, BJeLR viability -6, RN4220 kill -3, SARS 3CLpro inh 6 and PfHsp40 rescue 8.
Screening O=C(c1cc2ccccc2o1)N1CCN(c2ccccc2Cl)CC1 returned Sa ugtP lethal 4, BJeLR viability 4, RN4220 kill 6, SARS 3CLpro inh 0 and PfHsp40 rescue 187*.
Cc1ccc(-c2csc3nc4cc(C(N)=O)ccc4c(=O)n23)cc1 was read as Sa ugtP lethal 5, BJeLR viability -11, RN4220 kill -2 and PfHsp40 rescue 0.
For Cc1ccc(S(=O)(=O)N2CCOCC2)cc1NC(=O)C(c1ccc(Cl)cc1)C(C)C (stereo unspecified) the results were Sa ugtP lethal 91*, BJeLR viability 2 and RN4220 kill 89*.
Screening CC(NC(=O)CN1C(=O)NC2(CCCC2)C1=O)c1ccc(Cl)cc1Cl (stereo unspecified) returned Sa ugtP lethal 0, RN4220 kill 0 and PfHsp40 rescue 61*.
Screening O=C(NCCNC(=O)c1ccccc1F)c1ccco1 returned Sa ugtP lethal 12, BJeLR viability -4, RN4220 kill 7, SARS 3CLpro inh 0 and PfHsp40 rescue 0.
Oc1c(CNc2ccccc2)cc(COCc2ccccc2)c2cccnc12 was read as Sa ugtP lethal 3, RN4220 kill 9 and PfHsp40 rescue 53*.
`C=CCC[C@H](Cc1ccc(F)cc1)C(=O)OC[C@@H](Cc1c[nH]c2ccccc12)NC(=O)[C@@H](CC=C)CC(=O)N[C@@H](CO)Cc1ccccc1` gave PfHsp40 rescue 19.
`Cc1ccc2cc(CN(Cc3cccs3)Cc3nnnn3CC3CCCO3)c(=O)[nH]c2c1C` (stereo unspecified) gave Sa ugtP lethal -9, BJeLR viability -3, RN4220 kill 3, SARS 3CLpro inh 3 and PfHsp40 rescue 73*.
`CCCCCc1ccc(-c2nnc(N)s2)cc1` gave Sa ugtP lethal 70, BJeLR viability -3, RN4220 kill 11, SARS 3CLpro inh 3 and PfHsp40 rescue 1.
Screening Cc1ccccc1CO/N=C/c1[nH]ncc1Br returned BJeLR viability 0, SARS 3CLpro inh -1 and PfHsp40 rescue 0.
`Cc1cc(C)n(S(=O)(=O)/C=C/c2ccccc2)n1` gave Sa ugtP lethal -4, BJeLR viability 8, RN4220 kill -3, SARS 3CLpro inh 0 and PfHsp40 rescue -1.
CCn1cc(C(=O)O)c(=O)c2cc(Br)ccc21 was read as Sa ugtP lethal 8, BJeLR viability -3, RN4220 kill 11, SARS 3CLpro inh 5 and PfHsp40 rescue 33*.
For C=C1c2c(Cl)ccc(O)c2C(O)=C2C(=O)[C@]3(O)C(O)=C(C(N)=O)C(=O)C(N(C)C)C3C(O)C12 (stereo partly specified) the results were Sa ugtP lethal 100* and RN4220 kill 100*.
Screening C[C@H]1C[C@H]2[C@@H]3CCC4=CC(=O)C=C[C@]4(C)[C@@]3(Cl)[C@@H](O)C[C@]2(C)[C@@]1(O)C(=O)CO returned BJeLR viability -4, SARS 3CLpro inh -2 and PfHsp40 rescue 36*.
For NCCCCC1CN=C(N)N1CCC12CC3CC(CC(C3)C1)C2 (stereo unspecified) the results were Sa ugtP lethal 1 and RN4220 kill 3.
`O=C(NCc1ccncc1)c1ccccc1Nc1ccc(SC(F)F)cc1` gave Sa ugtP lethal -4, BJeLR viability -4, RN4220 kill 1, SARS 3CLpro inh 4 and PfHsp40 rescue 474*.
Screening CC[n+]1ccccc1/C=C/c1ccc(N(C)C)cc1 returned Sa ugtP lethal 7, BJeLR viability 26, RN4220 kill 2, SARS 3CLpro inh 5 and PfHsp40 rescue 1.
CCOc1ccc(C2=[N+]([O-])C(C)(C)N(O)C2(C)C)cc1 was read as Sa ugtP lethal 10, BJeLR viability -1, RN4220 kill -3, SARS 3CLpro inh -1 and PfHsp40 rescue 0.
Screening CCN(CC)Cc1c(O)ccc2c1O/C(=C\C=C\c1ccccc1)C2=O returned Sa ugtP lethal -2, BJeLR viability 93*, RN4220 kill 4, SARS 3CLpro inh 4 and PfHsp40 rescue 2.
Screening COc1ccccc1-c1ccc(SCc2ccc(C)cc2)nn1 returned Sa ugtP lethal 1, BJeLR viability -6, RN4220 kill 55, SARS 3CLpro inh 0 and PfHsp40 rescue 26*.
